Laboratory results as given in PubChem BioAssay AID1159580 (chemical genetic matrix, 2015).
In all, about 5,500 compounds went through this assay and about 2,000 (36%) were called active. About 18% were inconclusive and are not listed. Cut-off read from the data, not from the text of the source: active = normalized growth mostly below about 0.91 (no sharp cut-off); inconclusive = no clear call, values can overlap the other calls; inactive = mostly above about 0.92. The list shows a part of the results.

Assay: chemical genetic growth profiling, strain panel (AID 1159580);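 note: tested at 20 µM; growth read once vehicle control cultures reached saturation at 30 °C; 1 = growth at the plate median or of vehicle wells; lower values mean less growth of the strain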
Conditions: growth OD

Measured: normalized growth

O=c1c(O)cc([C@H]2Oc3cc(O)cc(O)c3C[C@H]2O)cc2c([C@H]3Oc4cc(O)cc(O)c4C[C@H]3O)cc(O)c(O)c12
inactive: S. cerevisiae deletion strains, locus YJR066W, strain TOR1, hits give low values 0.921 | S. cerevisiae deletion strains, locus YKL009W, strain mrt4, hits give low values 1.09 | S. cerevisiae deletion strains, locus YKL068W, hits give low values 1.01 | S. cerevisiae deletion strains, locus YKL160W, strain elf1, hits give low values 1.01 | S. cerevisiae deletion strains, locus YKL190W, strain CNB1, hits give low values 1.02 | S. cerevisiae deletion strains, locus YKR001C, strain vps1, hits give low values 1.02 | S. cerevisiae deletion strains, locus YKR026C, strain gcn3, hits give low values 0.987 | S. cerevisiae deletion strains, locus YKR091W, strain srl3, hits give low values 1.03 | S. cerevisiae deletion strains, locus YLL001W, strain dnm1, hits give low values 1.03 | S. cerevisiae deletion strains, locus YLL026W, hits give low values 1.04 | S. cerevisiae deletion strains, locus YLL041C, strain sdh2, hits give low values 1.03 | S. cerevisiae deletion strains, locus YLR027C, strain aat2, hits give low values 1.02 | S. cerevisiae deletion strains, locus YLR039C, strain RIC1, hits give low values 1.15 | S. cerevisiae deletion strains, locus YLR058C, strain SHM2, hits give low values 1 | S. cerevisiae deletion strains, locus YLR102C, strain apc9, hits give low values 1.02 | S. cerevisiae deletion strains, locus YLR113W, strain HOG1, hits give low values 1.03 | S. cerevisiae deletion strains, locus YLR221C, strain rsa3, hits give low values 1.03 | S. cerevisiae deletion strains, locus YLR258W, strain gsy2, hits give low values 1.02 | S. cerevisiae deletion strains, locus YLR262C, strain YPT6 (second series), hits give low values 1.06 | S. cerevisiae deletion strains, locus YLR262C, strain YPT6, hits give low values 1.19 | S. cerevisiae deletion strains, locus YLR268W, strain sec22, hits give low values 1.03 | S. cerevisiae deletion strains, locus YLR320W, strain mms22, hits give low values 1.07 | S. cerevisiae deletion strains, locus YLR342W, strain FKS1 (second series), hits give low values 1.01 | S. cerevisiae deletion strains, locus YLR342W, strain FKS1, hits give low values 1.01 | S. cerevisiae deletion strains, locus YLR357W, strain rsc2, hits give low values 0.989 | S. cerevisiae deletion strains, locus YLR370C, strain arc18, hits give low values 1.01 | S. cerevisiae deletion strains, locus YLR371W, strain rom2, hits give low values 0.977 | S. cerevisiae deletion strains, locus YLR384C, strain iki3, hits give low values 1.03 | S. cerevisiae deletion strains, locus YLR418C, strain cdc73, hits give low values 1.03 | S. cerevisiae deletion strains, locus YML016C, strain PPZ1, hits give low values 1 | S. cerevisiae deletion strains, locus YML032C, strain rad52, hits give low values 1.02 | S. cerevisiae deletion strains, locus YML120C, strain ndi1, hits give low values 1.03 | S. cerevisiae deletion strains, locus YML124C, strain tub3, hits give low values 1.02 | S. cerevisiae deletion strains, locus YMR058W, strain fet3, hits give low values 0.955 | S. cerevisiae deletion strains, locus YMR078C, strain ctf18, hits give low values 1.02 | S. cerevisiae deletion strains, locus YMR125W, strain sto1, hits give low values 1.03 | S. cerevisiae deletion strains, locus YMR129W, hits give low values 1.04 | S. cerevisiae deletion strains, locus YMR205C, strain PFK2, hits give low values 1.09 | S. cerevisiae deletion strains, locus YMR223W, strain ubp8, hits give low values 1 | S. cerevisiae deletion strains, locus YMR231W, strain pep5, hits give low values 1.02 | S. cerevisiae deletion strains, locus YMR263W, strain SAP30, hits give low values 1.03 | S. cerevisiae deletion strains, locus YMR307W, strain GAS1, hits give low values 0.915 | S. cerevisiae deletion strains, locus YNL067W, strain RPL9B, hits give low values 1.02 | S. cerevisiae deletion strains, locus YNL071W, strain lat1, hits give low values 1.05 | S. cerevisiae deletion strains, locus YNL183C, strain NPR1, hits give low values 0.95 | S. cerevisiae deletion strains, locus YNL209W, strain ssb2, hits give low values 0.996 | S. cerevisiae deletion strains, locus YNL233W, strain BNI4, hits give low values 1.04 | S. cerevisiae deletion strains, locus YNL248C, strain rpa49, hits give low values 0.999 | S. cerevisiae deletion strains, locus YNL250W, strain rad50, hits give low values 1.05 | S. cerevisiae deletion strains, locus YNL271C, strain bni1, hits give low values 1 | S. cerevisiae deletion strains, locus YNL298W, strain CLA4, hits give low values 1.02 | S. cerevisiae deletion strains, locus YNL307C, strain MCK1, hits give low values 1.02 | S. cerevisiae deletion strains, locus YNL322C, strain KRE1 (second series), hits give low values 1.07 | S. cerevisiae deletion strains, locus YNL322C, strain KRE1, hits give low values 1.01 | S. cerevisiae deletion strains, locus YNR049C, strain mso1, hits give low values 1.04 | S. cerevisiae deletion strains, locus YNR052C, strain pop2, hits give low values 0.963 | S. cerevisiae deletion strains, locus YOL006C, strain TOP1, hits give low values 1.03 | S. cerevisiae deletion strains, locus YOL012C, strain htz1 1.21 | S. cerevisiae deletion strains, locus YOL147C, strain pex11, hits give low values 1.01 | S. cerevisiae deletion strains, locus YOR001W, strain rrp6, hits give low values 1.03 | S. cerevisiae deletion strains, locus YOR061W, strain CKA2, hits give low values 1.02 | S. cerevisiae deletion strains, locus YOR069W, strain VPS5, hits give low values 1 | S. cerevisiae deletion strains, locus YOR070C, strain gyp1, hits give low values 1.01 | S. cerevisiae deletion strains, locus YOR080W, strain dia2, hits give low values 1.06 | S. cerevisiae deletion strains, locus YOR083W, strain WHI5, hits give low values 1.01 | S. cerevisiae deletion strains, locus YOR106W, strain vam3, hits give low values 1.04 | S. cerevisiae deletion strains, locus YOR136W, strain idh2, hits give low values 1.02 | S. cerevisiae deletion strains, locus YOR144C, strain elg1, hits give low values 1.02 | S. cerevisiae deletion strains, locus YOR184W, strain ser1, hits give low values 1.06 | S. cerevisiae deletion strains, locus YOR231W, strain MKK1, hits give low values 1.01 | S. cerevisiae deletion strains, locus YOR265W, strain rbl2, hits give low values 1.03 | S. cerevisiae deletion strains, locus YOR270C, strain vph1, hits give low values 1.14 | S. cerevisiae deletion strains, locus YOR290C, strain snf2, hits give low values 1.01 | S. cerevisiae deletion strains, locus YOR316C, strain cot1, hits give low values 1.01 | S. cerevisiae deletion strains, locus YPL051W, strain arl3, hits give low values 1.02 | S. cerevisiae deletion strains, locus YPL078C, strain atp4, hits give low values 1.01 | S. cerevisiae deletion strains, locus YPL106C, strain sse1, hits give low values 1 | S. cerevisiae deletion strains, locus YPL240C, strain hsp82, hits give low values 1.04 | S. cerevisiae deletion strains, locus YPL256C, strain CLN2, hits give low values 0.992 | S. cerevisiae deletion strains, locus YPR119W, strain clb2, hits give low values 1.03 | S. cerevisiae deletion strains, locus YPR141C, strain kar3, hits give low values 0.993 | S. cerevisiae deletion strains, locus YPR163C, strain tif3, hits give low values 1.01 | S. cerevisiae deletion strains, locus YPR167C, strain met16, hits give low values 1.02 | S. cerevisiae deletion strains, strain wtn01, hits give low values 1.03 | S. cerevisiae strains, strain wild type, hits give low values 0.998
